Results published in PubChem BioAssay AID2710 (National Center for Advancing Translational Sciences (NCATS), 2010).
The source made the active and inactive calls.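 Rule for the calls: active = compounds whose dose response marks them as Clk4 kinase inhibitors with a measurable half-maximal potency; inactive = the rest.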

Target: Dual specificity protein kinase CLK4 (Homo sapiens) (UniProt Q9HAZ1)
Assay: Kinase Inhibition Profile Study on Inhibitors of CDC-like Kinase 4
Conditions: Reaction Biology radiometric kinase assay, 10 uM ATP
Text: NIH Molecular Libraries Probe Production Centers Network [MLPCN] NIH Chemical Genomics Center [NCGC] MLSCN Grant: 1R03MH084827-01 Assay Submitter (PI): Tom Misteli NCGC Assay Overview: Alternative splicing of pre-mRNAs plays a major role in the regulation of eukaryotic gene expression. Alternative splicing is now thought to be one of the primary reasons for the complexity of higher organisms leading to an average of three protein isoforms per gene. Aberrant splicing can lead to a number of diseases and is known to play a role in rare genetic diseases such as progeria syndrome. Hutchinson-Gilford Progeria Syndrome (HGPS) is a pediatric premature aging disease caused by a spontaneous mutation in the lamin A/C (LMNA) gene due to a single point mutation in the lamin A gene effecting 1 in 4 million people. To identify both specific splicing modulators of the lamin A gene as well as general splicing modulators, a cell-based HTS assay was developed using a minigene reporter system (AIDs, 1459 & 1487). […] The Clk family is part of the CMGC group of protein kinases which includes Dyrks and are essential kinases found in all eukaryotes. Clks have been implicated to play a role in the regulation of alternative splicing; while Dyrks, in particular over expression of Dyrk1A, has been linked to diseases as Down syndrome and Alzheimer disease. This AID summarizes the characterization of lead Clk4 inhibitors in a panel of these related kinases: Clk1, 2 & 3, DYRK1/DYRK1A, and DYRK1B. Potency against Clk4 was also confirmed in the panel.
All kinase reactions were performed using 10 uM ATP in the assay. 100% activity was taken from kinase reactions with DMSO alone (the vehicle used for compound stock solutions).

Chain of Dual specificity protein kinase CLK4 (Homo sapiens) (Q9HAZ1 whole entry, looked up): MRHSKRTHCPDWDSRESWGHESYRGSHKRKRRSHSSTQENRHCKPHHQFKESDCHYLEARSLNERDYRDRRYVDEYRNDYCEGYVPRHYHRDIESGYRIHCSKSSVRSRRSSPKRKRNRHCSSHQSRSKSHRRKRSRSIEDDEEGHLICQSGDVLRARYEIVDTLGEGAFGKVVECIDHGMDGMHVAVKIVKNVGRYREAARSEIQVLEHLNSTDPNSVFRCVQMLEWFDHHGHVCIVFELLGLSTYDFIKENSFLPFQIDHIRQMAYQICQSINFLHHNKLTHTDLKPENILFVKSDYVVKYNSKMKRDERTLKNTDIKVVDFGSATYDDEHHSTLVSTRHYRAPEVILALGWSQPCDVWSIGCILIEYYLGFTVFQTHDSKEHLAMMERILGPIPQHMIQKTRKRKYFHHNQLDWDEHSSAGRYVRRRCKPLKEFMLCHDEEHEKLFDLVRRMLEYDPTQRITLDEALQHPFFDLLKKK

Potency, active:
OCc1ccc(-c2ccc3ncnc(NCCc4cnc[nH]4)c3c2)o1 1290 nM, Cc1occc1-c1ccc2ncnc(NCCc3cnc[nH]3)c2c1 740 nM, O=C(O)c1ccc(-c2ccc3ncnc(NCCc4cnc[nH]4)c3c2)o1 940 nM, c1nc(NCC2CCCC2)c2cc(-c3ccc4c(c3)OCO4)ccc2n1 90 nM, c1coc(-c2ccc3ncnc(NCc4cccs4)c3c2)c1 1090 nM, c1csc(CNc2ncnc3ccc(-c4ccoc4)cc23)c1 249 nM, CN(Cc1ncc[nH]1)c1ncnc2ccc(-c3ccc4c(c3)OCO4)cc12 120 nM, CCOC(=O)c1ccc(-c2ccc3ncnc(NCCc4cnc[nH]4)c3c2)o1 250 nM, Cc1ccc(CNc2ncnc3ccc(-c4ccoc4C)cc23)o1 490 nM, c1nc(NCCc2cnc[nH]2)c2cc(-c3ccoc3)ccc2n1 840 nM, c1csc(CNc2ncnc3ccc(-c4ccc5c(c4)OCO5)cc23)c1 39 nM, CCOC(=O)c1ccc(-c2ccc3ncnc(NCc4ccc(C)o4)c3c2)o1 230 nM, Cc1nc(CNc2ncnc3ccc(-c4ccoc4)cc23)cs1 340 nM, Cc1nc(CNc2ncnc3ccc(-c4ccoc4C)cc23)cs1 850 nM, CCOC(=O)c1ccc(-c2ccc3ncnc(NCc4csc(C)n4)c3c2)o1 810 nM, Cc1nc(CNc2ncnc3ccc(-c4ccc5c(c4)OCO5)cc23)cs1 40 nM, c1nc(NCC2CCOC2)c2cc(-c3ccc4c(c3)OCO4)ccc2n1 (stereo unspecified) 29 nM, COc1cccc(-c2ccc3ncnc(NCc4cccs4)c3c2)c1 1050 nM, Cc1nc(CN(C)c2ncnc3ccc(-c4ccc5c(c4)OCO5)cc23)cs1 11 nM, CC(C)(C)CNc1ncnc2ccc(-c3ccc4c(c3)OCO4)cc12 70 nM, CCOC(=O)c1ccc(-c2ccc3ncnc(NCc4ncc[nH]4)c3c2)o1 790 nM
